High-throughput results (PubChem)
LANA-H2A inh: blocks KSHV LANA binding to histone H2A/H2B; cell-free LANA-H2A/H2B peptide, fluorescence polarization; inhibition, % (no concentration beside the values); 0.6% of 320,000 active; Q9QR71; AID 2629; in the data active means inhibition mostly above about 10%, no sharp cut-off; inactive means mostly below about 6.7%
EBV gp42 inh: blocks Epstein-Barr virus glycoprotein 42 binding; Q1HVG2; Fluorescence polarization binding assay, mP read-out; inhibition, % (tested at 21.74 µM); 0.42% of 220,000 active; AID 1085; in the data active means inhibition above about 50%
Keap1 Nrf2 FP: Keap1-Nrf2 (human) interaction inhibition; 0.15% of 340,000 active; inhibition, % at 9.4 µM; Q14145; Keap1 Kelch-Nrf2 peptide fluorescence polarization, 1536-well; in the data active means inhibition above about 12%;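 further: human Keap1 Kelch domain with fluorescein labeled Nrf2 9mer peptide probe; 0% = neutral control wells and 100% = peptide positive control; higher means more block of Keap1 binding to Nrf2 peptide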
GLD-1 RNA inh: GLD-1-TGE RNA interaction inhibition (C. elegans) | Q17339 | purified GLD-1 + fluorescein TGE RNA, fluorescence polarization | inhibition, % at 5.96 µM | 0.44% of 320,000 active;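 active means percent inhibition above a per-plate cutoff, the plate mean of test compounds plus 3 SD, cut at about 30% in these data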;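 further: 0% = DMSO wells with GLD-1 and probe and 100% = wells lacking GLD-1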
Target sequence (Q17339 whole entry, looked up): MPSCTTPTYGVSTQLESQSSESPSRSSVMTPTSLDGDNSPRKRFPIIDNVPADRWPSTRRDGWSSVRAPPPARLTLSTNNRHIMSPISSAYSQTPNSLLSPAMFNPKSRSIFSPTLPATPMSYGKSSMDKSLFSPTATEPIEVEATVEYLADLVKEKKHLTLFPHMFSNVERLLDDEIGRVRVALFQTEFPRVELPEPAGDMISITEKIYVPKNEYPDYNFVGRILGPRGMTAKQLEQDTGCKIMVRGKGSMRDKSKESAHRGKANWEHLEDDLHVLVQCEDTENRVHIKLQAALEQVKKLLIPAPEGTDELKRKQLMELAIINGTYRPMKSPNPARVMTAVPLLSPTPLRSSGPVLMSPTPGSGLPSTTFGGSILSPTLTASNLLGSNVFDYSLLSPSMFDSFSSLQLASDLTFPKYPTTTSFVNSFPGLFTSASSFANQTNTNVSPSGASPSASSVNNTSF
LANA DNA inh: blocks KSHV LANA C-terminal domain binding to DNA; MBP-C-LANA/FAM-LBS DNA binding, fluorescence polarization; inhibition, % at 9 µM; 0.078% of 340,000 active; AID 504423;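 active means highest replicate inhibition at or above 60% at 9 µM, even if other replicates fall short; inactive means all replicates below 60% inhibition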;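 further: 0% = neutral control wells and 100% = 4 µM acridine orange control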
eLon inh: E. coli protease La inhibition. purified E. coli Lon protease, fluorescence polarization. inhibition, % at 7.94 µM. P0A9M0. 0.42% of 360,000 active. AID 602123; in the data active means inhibition above about 13%, passing the limit was not always enough;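 further: 0% = enzyme with probe and DMSO and 100% = no enzyme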
Keap1 Kelch bind: binders of human Keap1 Kelch domain | shares compounds with Keap1 Nrf2 FP | Keap1 Kelch thermal shift, delta Tm; hits give high values | max delta Tm, degrees C | 8% of 400 active | AID 651823; in the data active means max delta Tm above about 0.48 degrees C
Sypro dye melt: dye artifact in Keap1 thermal shift counter-screen; Sypro Orange dye-only thermal melt, no protein, delta Tm; top dose 26 µM; delta Tm, degrees C (no concentration beside the values); shares compounds with Keap1 Nrf2 FP; 140 tested, under 10 active;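 active means at highest dose tested, delta Tm positive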
An asterisk follows results filed as active; nt = no result shown. Shown are actives, neighbours in structure and some others; about 1.5% of the full set was active somewhere.

SMILES	LANA-H2A inh	EBV gp42 inh	Keap1 Nrf2 FP	GLD-1 RNA inh	LANA DNA inh	eLon inh	Keap1 Kelch bind	others
Cc1cccc(C)c1NC(=O)CSc1nnc(-c2ccco2)c(-c2ccco2)n1	6	46	46*	12	105*	87*	0.29	Sypro dye melt=-27
CC(C)CNC(=O)COC(=O)c1c2c(nc3ccccc13)/C(=C\c1cccs1)CC2	nt	nt	-8	nt	-2	-41	nt
CC(C)C(C(=O)O)N1C(=O)/C(=C/C=C/c2ccco2)SC1=S (stereo unspecified)	6	6	13*	6	107*	-1	0.91*
C1C2CC3C1C3C2=NN=C1C2CC3C(C2)C13	nt	nt	nt	nt	nt	-2	nt
COc1ccc(C2C(C(=O)c3cccs3)=C(O)C(=O)N2c2nncs2)cc1 (stereo unspecified)	30*	133*	55*	114*	64*	62*	-0.13
COc1cc(NC(=O)CN(C)S(=O)(=O)c2ccc3c(c2)CC(C)N3C(C)=O)cc(OC)c1 (stereo unspecified)	nt	nt	-5	-7	0	-10	nt
Cc1ccc(NC(=O)/C(C#N)=C(\N)C(Cl)(Cl)Cl)nc1	15	137*	38*	43*	34	2	-0.01
CCOc1ccccc1C(=O)NCCCCNC(=O)c1ccccc1OCC	-1	nt	-4	6	0	-1	nt
OC(COc1ccc(CNCc2cccnc2)cc1)CN1CCc2ccccc2C1 (stereo unspecified)	0	-21	-3	-5	0	4	nt
Oc1ccc(C2C=C(c3ccc(F)cc3)Nc3ncnn32)cc1 (stereo unspecified)	nt	17	-5	nt	1	14	nt
C(=NN1CCCCCC1)c1ccc2c(c1)OCO2	nt	nt	4	nt	0	-8	nt
COc1cc2c3nnc(-c4ccc(F)cc4)c-3cn(Cc3ccccc3F)c2cc1OC	nt	-64	17*	nt	32	-5	-0.19
CC1(C)CC(=O)C=C(c2cccc(O)c2)C1=O	1	nt	-5	4	1	-3	nt
CC(C)c1cccc(C(C)C)c1NC(=O)CN1CCCC1	-1	nt	2	2	0	4	nt
O=C(CN1C(=O)NC2(CCCC2)C1=O)Nc1ccc(C(F)(F)F)cc1	2	nt	12*	-1	-2	-6	-0.12
COc1ccc(N(Cc2ccccc2)S(=O)(=O)c2cccc(C(=O)Nc3ncccc3C)c2)cc1	2	nt	22*	0	9	-4	-0.12
O=C(N/N=C/c1cccs1)c1cc(-c2ccc3ccccc3c2)n[nH]1	-3	-8	0	7	1	-1	nt
CS(=O)(=O)N1CCCC(C(=O)Nc2ccc(F)c(F)c2)C1 (stereo unspecified)	5	nt	42*	3	17	2	-0.08	Sypro dye melt=-27
O=C(Cc1ccccc1Cl)NCCCn1ccnc1	4	-3	-2	6	-4	0	nt
Cc1ccc(OC(C)C(=O)N2CCN(c3ccccn3)CC2)cc1 (stereo unspecified)	nt	nt	35*	nt	18	-9	-0.04
O=C(NC1(O)C(=O)c2ccccc2C1=O)c1c(Cl)cccc1Cl	5	-5	19*	-3	nt	6	-0.07	Sypro dye melt=-24
C=CCn1ccc(=NC=C(C#N)C#N)c2ccccc21	-10	-36	130*	-10	24	-23	-0.04
O=C1c2ccccc2C(=O)c2c1ccc(O)c2O	nt	nt	13*	nt	22	39	0.08
Cc1cc(C)c(S(=O)(=O)Nc2ccccc2C(=O)OCC(=O)NCc2ccccc2)c(C)c1	-1	-2	-5	-1	0	-9	nt
O=S(=O)([O-])CCC[n+]1c(SCCCS(=O)(=O)O)sc2ccc(Cl)cc21	4	-12	21*	-3	-1	-5	-0.02	Sypro dye melt=-26
SMILES	LANA-H2A inh	EBV gp42 inh	Keap1 Nrf2 FP	GLD-1 RNA inh	LANA DNA inh	eLon inh	Keap1 Kelch bind	others
CNS(=O)(=O)c1ccc2c3c(cccc13)C(=O)N2C	2	nt	32*	3	13	2	-0.09
CC[C@H](C)[C@H](NC(=O)OCc1ccccc1)C(=O)OCC(=O)N1CCN(c2ccc(F)cc2)CC1	nt	nt	26*	nt	13	-6	-0.12	Sypro dye melt=-26
O=C(O)CCNc1ccc(NCCC(=O)O)c2c1C(=O)c1ccccc1C2=O	0	nt	13*	77*	55	26	0.63*	Sypro dye melt=-26
COc1ccc(-c2cnc(N)nc2-c2ccc(OCc3ccccc3)cc2O)cc1	-3	-2	3	5	0	-3	nt
O=C(CCCN1C(=O)/C(=C\c2ccco2)SC1=S)Nc1ccc(O)cc1C(=O)O	0	nt	28*	0	109*	-4	0.33	Sypro dye melt=-28
Cn1ccnc1Sc1cc(NCCCO)c([N+](=O)[O-])c2nonc12	-5	-18	13*	-9	1	2	-0.01
CCOC(=O)C1(Cc2ccccc2C)CCCN(C(=O)CCn2nccc2C)C1 (stereo unspecified)	0	-16	3	-3	-1	-2	nt
O=C(/C=C/c1ccccc1Cl)NCCCn1ccnc1	-3	nt	38*	-4	19	-6	-0.01
CC(=O)Nc1ccc(-c2ccnc3c2CC(C)(C(=O)NCc2ccc(N4CCN(C)CC4)cc2)O3)cc1 (stereo unspecified)	nt	nt	nt	nt	nt	-15	nt
Fc1ccc(C2=CC(c3ccc(Br)o3)n3ncnc3N2)cc1 (stereo unspecified)	20	62*	36*	163*	64*	137*	-0.17
COC(=O)c1cnc(Nc2nc(C(N)Cc3ccccc3)cs2)nc1C(F)(F)F (stereo unspecified)	nt	nt	nt	nt	nt	-5	nt
Cn1cnnc1SCC(=O)Nc1ccccc1	1	-16	-5	2	-1	-8	nt
COc1ccc(N2C(=O)c3ccccc3C(C)(C)C2=O)cc1	9	nt	-6	-3	-1	-4	nt
NC(=O)CC(NC(=O)Cc1cccc2ccccc12)c1ccc(NCc2ccccc2)c([N+](=O)[O-])c1 (stereo unspecified)	-3	-26	22*	1	18	7	-0.11
CC(=O)c1ccc(C(=O)N2CCCC(N3CCN(c4ccc(F)cc4)CC3)C2)s1 (stereo unspecified)	4	nt	2	3	0	1	nt
CCOC(=O)c1c(C)[nH]c(C)c1S(=O)(=O)N1CCCCC1	4	nt	-3	6	2	-8	nt
O=C1C(Cl)=C(NS(=O)(=O)c2ccc([N+](=O)[O-])cc2)C(=O)c2ccccc21	0	-16	20*	3	-2	6	0.76*
